Measurements from paper PMC4552634, “A New Set of Chemical Starting Points with Plasmodium falciparum Transmission-Blocking Potential for Antimalarial Drug Discovery” (PLoS ONE, 2015).
About 3,200 (25%) of roughly 13,000 compounds showed an effect of 50% or more. The list shows a part of the results.

Test system: P. falciparum stage V gametocytes
Design: BacTiter-Glo ATP luminescence viability of purified stage V gametocytes in 384-well plates, per cent inhibition versus DMSO
Details: 48 h, 5 µM; inhibitor

| SMILES | % Inhibition [%] |
| --- | --- |
| O=C1c2ccccc2CN1CCCN1CCC(Oc2ccc(F)cc2)CC1 [TCMDC-141252] | -41.1 |
| Cc1cc(N(CCCN(C)C)Cc2cc(F)cc(F)c2)nc(Nc2ccc(Cl)cc2)n1 [TCMDC-132203] | -7.276 |
| CC(C)[C@H](NC(=O)c1ccc(O)c(-c2ccc(Cl)c(Cl)c2)c1)C(=O)NCCN1CCCC1 [TCMDC-140828] | 38.9 |
| COc1ccccc1N1CCN(CCCCNC(=O)c2ccc(NC(=O)c3cc4ccccc4o3)cc2)CC1 [TCMDC-138115] | -10.75 |
| FC(F)(F)c1cccc(CNCC2CCN(Cc3ccc4c(c3)OCO4)CC2)c1 [TCMDC-141673] | 2.788 |
| Cc1[nH]cnc1-c1cccc(NC(=O)c2cc3ccccc3s2)c1 [TCMDC-140418] | -4.001 |
| Cc1ccc2nc(C)n(C3CCN(C(=O)Cc4ccc(F)c(F)c4)CC3)c2c1 [TCMDC-124793] | 84.63 |
| C[C@@H](Oc1cc(-n2cnc3ccc(NC(=O)CCN4CCCCC4)cc32)sc1C(N)=O)c1ccccc1Cl [TCMDC-135971] | 64.1 |
| Cc1cc(=O)c(-c2ccc(Oc3ccc(F)cc3)cc2)c(C)[nH]1 [TCMDC-137535] | 37.78 |
| CN1CCc2cc(NC(=O)c3cc4ccccc4s3)cc(-c3ccccc3)c2CC1 [TCMDC-141733] | 18.19 |
| CN1CCN(c2cccc(-c3nnc(-c4cccc(OCC(=O)NCc5ccc(C(F)(F)F)cc5)c4)o3)c2)CC1 [TCMDC-134943] | 0.9055 |
| CN1CCN(c2ccnc3ccc(NC(=O)Nc4cccc5ccccc45)cc23)CC1 [TCMDC-139346] | 6.615 |
| NC1=NC(c2ccccc2)(c2ccccc2)C(=O)N1Cc1ccc(-c2cccnc2)cc1 [TCMDC-136999] | -17.43 |
| O=C(Nc1cccc(CN2CCCN(Cc3ccc(O)cc3)CC2)c1)c1cc2ccccc2s1 [TCMDC-141878] | 32.43 |
| Clc1ccc(CNc2ccnc(NCCc3coc4ccccc34)n2)c(Cl)c1 [TCMDC-135113] | 37.58 |
| CS(=O)(=O)c1ccc(-c2cnc(N)c(-c3cccc(O)c3)c2)cc1 [TCMDC-133347] | 65.54 |
| COc1cc2nc(SCCCC#N)n(C3CCCCCC3)c(=N)c2cc1OC [TCMDC-123768] | 60.07 |
| CCn1ccc2c(N3CCCC3=O)cc(C(=O)N[C@@H](Cc3ccccc3)[C@H](O)CNC3CCCCC3)cc21 [TCMDC-135316] | 7.868 |
| O=C(/C=C/c1ccc2ccccc2c1)NCCCCCN1CCC(c2c[nH]c3ccccc23)CC1 [TCMDC-139206] | 99.19 |
